# ST2 inh – inhibitors of human ST2 (IL1RL1) binding to IL-33, primary screen, biochemical, AlphaLISA; Interleukin-1 receptor-like 1 (Homo sapiens), Q01638; inhibition, % for hits at 17 µM; AlphaLISA ST2-Fc/biotin-IL-33 interaction, 1 h; hit rate 2.3% among 78,000; in the data active means inhibition above about 30%
# Target sequence (Q01638 whole entry, looked up): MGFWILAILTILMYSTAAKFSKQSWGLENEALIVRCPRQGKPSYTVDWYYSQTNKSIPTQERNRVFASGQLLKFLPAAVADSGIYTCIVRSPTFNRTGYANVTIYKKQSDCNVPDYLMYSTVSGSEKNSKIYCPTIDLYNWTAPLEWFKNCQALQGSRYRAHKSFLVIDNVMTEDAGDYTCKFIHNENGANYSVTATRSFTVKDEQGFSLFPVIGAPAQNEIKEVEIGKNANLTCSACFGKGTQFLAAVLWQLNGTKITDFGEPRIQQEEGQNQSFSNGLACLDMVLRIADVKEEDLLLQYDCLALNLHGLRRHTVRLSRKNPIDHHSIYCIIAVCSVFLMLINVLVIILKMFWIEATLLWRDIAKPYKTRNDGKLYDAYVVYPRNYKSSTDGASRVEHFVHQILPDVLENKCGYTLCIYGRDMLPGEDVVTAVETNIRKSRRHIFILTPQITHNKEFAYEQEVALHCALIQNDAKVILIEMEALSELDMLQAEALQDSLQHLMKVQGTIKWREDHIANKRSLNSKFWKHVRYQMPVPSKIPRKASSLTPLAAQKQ
# * marks the source's active call; other numbers are inactive results; i = inactive; ! = a repeat was not active. This excerpt belongs to a sample that is enriched for hits.
SMILES,ST2 inh
CCOc1ccc(N2C(=O)S/C(=C\c3ccc(O)cc3)C2=O)cc1,i
C=CCN1C(=O)/C(=C/c2ccccc2)SC1=Nc1cccc([N+](=O)[O-])c1,47%*
COc1ccc(OC)c(/C=C2/C=C(c3cc(OC)ccc3OC)OC2=O)c1,41%*
Cc1cn(-c2ccccc2)[nH]c1=O,i
CCCCN(C)c1nc(-c2ccccc2)c2c(c1C#N)CC(C)(C)OC2,i
O=C1Nc2ccc(-c3ccccc3)cc2C(=O)N2CCN(C(=O)c3cccc(F)c3)C[C@H]12,i
COCc1nc(N(C)Cc2cc(-c3cccnc3)no2)c2cnn(C)c2n1,i
O=C(CN1C(=O)S/C(=C\c2ccccc2)C1=O)Nc1nccs1,i
CCc1cccc(-n2c(-c3ccco3)nc3c(cnn3-c3ccc(F)cc3)c2=O)c1,i
c1cncc(NCCCNC2CCC3(CCNCC3)CC2)c1,i
CC1CCCC[C@H]2C(=O)C=C[C@H](O)[C@@H]2CC(=O)O1 (some centres not stated),46%*
Cc1ccc(CNC(=O)NCCc2nc3cccnc3n2Cc2ccc(C)cc2)cc1,i
COc1ccc(S(=O)(=O)Nc2ccc(-c3csc(C)n3)cc2)cc1,i
O=C(C1=C(O)C(=O)N(CCCn2ccnc2)C1c1ccncc1)c1ccco1 (configuration not stated),i
O=C1Nc2ccccc2C(O)(C(=O)NCc2ccc3c(c2)OCO3)N1c1ccccc1 (configuration not stated),30%*
COc1ccc(Br)cc1C1Nc2ccc3ncccc3c2C2=C1C(=O)CC(C)(C)C2 (configuration not stated),i
COc1ccc(-n2nc(C(=O)O)c3ccccc3c2=O)c(OC)c1,i
O=C(O)c1ccc(N=Cc2cc(Br)ccc2O)cc1,i
O=C(c1ccc(C2CCCO2)s1)N1C[C@@H]2[C@H](C1)[C@H]1CC[C@@H]2O1 (some centres not stated),i
CSc1ccc(NC(=O)c2sc3nc(-c4ccc(F)cc4)ccc3c2N)cc1,44%*
CCOc1ccc(/C=C2\SC(N3CC(C)OC(C)C3)=NC2=O)cc1OC (configuration not stated),i
Nc1c(C(=O)Nc2ccccc2)sc2nc3c(cc12)CCCCC3,i
c1ccc2c(c1)COC(CN1CCN(CC3OCc4ccccc4CO3)CC1)OC2,i
CCc1ccccc1NC(=O)c1ccc([N+](=O)[O-])cc1,i
Cc1ccc(S(=O)(=O)N(CC(=O)N2CCOCC2)c2cc(C)ccc2C)cc1,i
SMILES,ST2 inh
Cc1nnc2n1N=C(c1ccc(Cl)cc1)CS2,39%*!
Cc1ccc(S(=O)(=O)N2CCN(c3ccc([N+](=O)[O-])c(N4CCOCC4)c3)CC2)cc1,i
Cc1ccc(-n2ncc3c([N+](=O)[O-])cc([N+](=O)[O-])cc32)cc1,62%*
CC(=O)C(C)n1c(CN2CCN(c3cccc(Cl)c3)CC2)nc2c1c(=O)[nH]c(=O)n2C (configuration not stated),i
COc1cc2c(cc1OC)C(c1ccc(Cl)cc1)OC1=C2C(=O)c2ccccc21 (configuration not stated),47%*
CCOC(=O)C1=C(C)NC2=C(C(=O)C(C(=O)OC)C(C)C2)C1c1ccc(OCC)c(OC)c1 (configuration not stated),i
Cc1ccc(S(=O)(=O)ON=C2C=CC(=O)C=C2)cc1,47%*
COc1ccc(N2C(=O)CSC2c2ccc(Cl)cc2Cl)cc1 (configuration not stated),i
CC(=O)N1c2ccccc2NC2=C(C(=O)CCC2)C1c1ccc(Cl)c(Cl)c1 (configuration not stated),i
COc1ccc(C(=O)Nc2ccc3nn(-c4ccc(Cl)cc4)nc3c2)cc1,37%*
CCN1CCCC1CNC(=O)CCC(=O)Nc1ccc2nc(N3CCN(C)CC3)cc(C)c2c1 (configuration not stated),i
CCOC(=O)C1C(=O)C=C(c2cccs2)CC1c1ccccc1OCC (configuration not stated),i
Cc1ccncc1C(=O)NC1CC(=O)N(CCc2ccc(F)cc2)C1 (configuration not stated),i
O=C(c1cccn2c(=O)c3sccc3nc12)N1CCOCC1,i
COCCOC(=O)c1c(C)oc2ccc(NS(=O)(=O)c3ccc4ccccc4c3)cc12,i
O=C(NC1CCCCC1)N[C@H]1CO[C@H]2[C@@H]1OC[C@@H]2n1nnnc1Oc1ccc(-n2ccnc2)cc1,i
CCCCNC(=O)Cn1cnc2sc3c(c2c1=O)CCCC3,i
CC(CCn1cccn1)NC(=O)c1ccc2c(c1)OCC(=O)N2 (configuration not stated),i
C=CCN(CCSc1ccccc1)C(=O)C1CCCN(C(N)=O)C1 (configuration not stated),i
COc1cc(/C=C2/OC(=O)c3c2cc(C)[nH]c3=O)ccc1O,i
CN(C)c1ncnc2c1CCN(S(=O)(=O)c1ccc(Cl)s1)C2,i
Cc1ccc(C(=O)N2C(C(=O)O)CSC2c2ccccc2Cl)cc1 (configuration not stated),i
O=C(CS(=O)(=O)c1cccc2nsnc12)Nc1ccccc1Br,i
CCc1ccc(OCC(=O)Nc2c(C)cc(C)cc2C)cc1,i
COc1ccc(CC(=O)Nc2ccc(Nc3nc(C)cc(Nc4ccc(OC)cc4)n3)cc2)cc1,33%*
SMILES,ST2 inh
Cc1ccnc(NC(c2cccnc2)c2ccc3cccnc3c2O)c1 (configuration not stated),i
CCN1C(=O)CC(c2ccccc2)Sc2ccccc21 (configuration not stated),i
O=C1Nc2ccc(Br)cc2/C1=c1/sc2nc3ccccc3n2c1=O,i
C=CC(C)(O)CC[C@H]1C(=C)CCC2[C@](C)(C(=O)O)CCC[C@@]21C (some centres not stated),i
O=C(COc1ccccc1[N+](=O)[O-])N1c2ccccc2CCc2ccccc21,i
CC(=O)N[C@H]1C[C@@H](c2c(C)cccc2C)O[C@@H](c2cc(F)cc(F)c2)C1,i
CC(C)(C)CN1CC[C@H](c2nnc(-c3ccncc3)o2)C1,i
CC1(c2ccccc2)OC(=O)C(=Cc2ccc(O)cc2)C(=O)O1 (configuration not stated),i
Cc1cc([N+](=O)[O-])nn1CCCC(=O)Nc1sc2c(c1C#N)CCC(C)C2 (configuration not stated),i
COc1ccc(OCC(O)CN2CCN(c3ccccc3F)CC2)c(C(C)(C)C)c1 (configuration not stated),i
CC1(C)OC(=O)C(=Cc2ccc(I)o2)C(=O)O1,93%*
O=C1CCC(=O)N(O)CCCCCNC(=O)CCC(=O)N(O)CCOCCNC(=O)CCC(=O)N(O)CCCCCN1,i
CC(C)C(O)(/C=C/C(O)(C(C)C)C(C)C)C(C)C,i
COc1ccc(C(O)(C#Cc2ccccc2)c2ccccc2)cc1 (configuration not stated),i
CC(=O)N1c2ccccc2C(=O)OC1c1cccnc1 (configuration not stated),i
FC(F)(F)C1CN(c2ccc(-c3ccccc3)nn2)CCO1 (configuration not stated),96%*
CC1(C)CCN2CCC(C)(C)c3c(O)ccc1c32,73%*
Cc1ccc(NC(=O)CN(C)Cc2csc(C(C)C)n2)c(C)c1,i
CC(=O)c1cccc(N2CN=c3s/c(=C\c4cccnc4)c(=O)n3C2)c1,i
COc1ccc(C(=O)Nc2ccc(-c3nc4ncccc4o3)cc2)cc1Cl,i
